# Laboratory results: the supplement of paper PMC12282887
# ± gives the standard deviation of the averaged measurements.
# How the values were obtained:
# Assay in all cases: promoter activity interaction Z-score (Lux/OD deviation from empty-vector control); higher = stronger promoter induction by the compound
# [1] = tested on: E. coli BW25113 acrABp lux reporter
# Outline: (§1)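 E. coli BW25113, as wild type or one of three single-gene deletion strains, carried low-copy luxCDABE promoter reporters and grew in 40 µl LB Lennox in 384-well plates at 37°C, with OD600 and luminescence read every 30 min for 12 h. Each compound was run at four 1:2 dilutions in biological duplicates, integration spanned 0–8 h for wild type and 1–9 h for deletion strains, and wells under 10% of the median growth value were dropped. The score is the Z-transformed residual of growth-normalised luminescence fitted against a control.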
# [2] = tested on: E. coli BW25113 micFp lux reporter
# Outline: as §1
# [3] = tested on: E. coli BW25113 ompFp lux reporter
# Outline: as §1
# [4] = tested on: E. coli BW25113 robp lux reporter
# Outline: as §1
# [5] = tested on: E. coli BW25113 soxSp lux reporter
# Outline: as §1
# [6] = tested on: E. coli BW25113 tolCp lux reporter
# Outline: as §1
# [7] = 0.056 µg/ml, genetic background: wild type
# [8] = 0.056 µg/ml, genetic background: ΔmarA
# [9] = 0.056 µg/ml, genetic background: Δrob
# [10] = 0.056 µg/ml, genetic background: ΔsoxS
# [11] = 0.11 µg/ml, genetic background: wild type
# [12] = 0.11 µg/ml, genetic background: ΔmarA
# [13] = 0.11 µg/ml, genetic background: Δrob
# [14] = 0.11 µg/ml, genetic background: ΔsoxS
# [15] = 0.22 µg/ml, genetic background: wild type
# [16] = 0.22 µg/ml, genetic background: ΔmarA
# [17] = 0.22 µg/ml, genetic background: Δrob
# [18] = 0.22 µg/ml, genetic background: ΔsoxS
# [19] = 0.44 µg/ml, genetic background: wild type
# [20] = 0.44 µg/ml, genetic background: ΔmarA
# [21] = 0.44 µg/ml, genetic background: Δrob
# [22] = 0.44 µg/ml, genetic background: ΔsoxS
structure (smiles),measurement,setting,value
CN(C)[C@@H]1C(O)=C(C(N)=O)C(=O)[C@@]2(O)C(O)=C3C(=O)c4c(O)cccc4[C@@](C)(O)[C@H]3C[C@@H]12 [Tetracycline],promoter activity interaction Z-score,[1]; [7],0.26 ± 0.44
same,promoter activity interaction Z-score,[1]; [8],0.996 ± 0.81
same,promoter activity interaction Z-score,[1]; [9],-0.021 ± 0.06
same,promoter activity interaction Z-score,[1]; [10],-0.156 ± 0.057
same,promoter activity interaction Z-score,[1]; [11],0.439 ± 0.11
same,promoter activity interaction Z-score,[1]; [12],0.363 ± 1.1
same,promoter activity interaction Z-score,[1]; [13],0.655 ± 0.19
same,promoter activity interaction Z-score,[1]; [14],0.643 ± 0.026
same,promoter activity interaction Z-score,[1]; [15],1.07 ± 0.24
same,promoter activity interaction Z-score,[1]; [16],-0.35 ± 0.28
same,promoter activity interaction Z-score,[1]; [17],1.78 ± 0.42
same,promoter activity interaction Z-score,[1]; [18],1.59 ± 0.34
same,promoter activity interaction Z-score,[1]; [19],2.18 ± 0.16
same,promoter activity interaction Z-score,[1]; [20],-1.42 ± 0.33
same,promoter activity interaction Z-score,[1]; [21],5.96
same,promoter activity interaction Z-score,[1]; [22],-1.22
same,promoter activity interaction Z-score,[2]; [7],1.46 ± 0.49
same,promoter activity interaction Z-score,[2]; [8],0.0522 ± 0.015
same,promoter activity interaction Z-score,[2]; [9],-0.0785 ± 0.057
same,promoter activity interaction Z-score,[2]; [10],0.373 ± 0.06
same,promoter activity interaction Z-score,[2]; [11],2.61 ± 0.64
same,promoter activity interaction Z-score,[2]; [12],0.188 ± 0.14
same,promoter activity interaction Z-score,[2]; [13],0.177 ± 0.19
same,promoter activity interaction Z-score,[2]; [14],1.44 ± 0.23
same,promoter activity interaction Z-score,[2]; [15],3.37 ± 0.62
same,promoter activity interaction Z-score,[2]; [16],0.403 ± 0.2
same,promoter activity interaction Z-score,[2]; [17],0.131 ± 0.15
same,promoter activity interaction Z-score,[2]; [18],1.86 ± 0.2
same,promoter activity interaction Z-score,[2]; [19],0.313 ± 0.3
same,promoter activity interaction Z-score,[2]; [20],0.3 ± 0.28
same,promoter activity interaction Z-score,[2]; [21],-0.128 ± 0.088
same,promoter activity interaction Z-score,[2]; [22],-0.349 ± 0.37
same,promoter activity interaction Z-score,[3]; [7],1.85 ± 1.5
same,promoter activity interaction Z-score,[3]; [8],1.72 ± 1.3
same,promoter activity interaction Z-score,[3]; [9],1.96 ± 1.3
same,promoter activity interaction Z-score,[3]; [10],0.631 ± 0.11
same,promoter activity interaction Z-score,[3]; [11],2.68 ± 1
same,promoter activity interaction Z-score,[3]; [12],2.53 ± 0.79
same,promoter activity interaction Z-score,[3]; [13],2.36 ± 0.4
same,promoter activity interaction Z-score,[3]; [14],2.15 ± 1
same,promoter activity interaction Z-score,[3]; [15],1.98 ± 0.54
same,promoter activity interaction Z-score,[3]; [16],1.86 ± 0.28
same,promoter activity interaction Z-score,[3]; [17],1.26 ± 0.07
same,promoter activity interaction Z-score,[3]; [18],2.71 ± 0.19
same,promoter activity interaction Z-score,[3]; [19],-0.73 ± 0.18
same,promoter activity interaction Z-score,[3]; [20],-1.97 ± 1.1
same,promoter activity interaction Z-score,[3]; [22],-3.24
same,promoter activity interaction Z-score,[4]; [7],0.998 ± 1.4
same,promoter activity interaction Z-score,[4]; [8],0.179 ± 0.2
same,promoter activity interaction Z-score,[4]; [9],0.105 ± 0.73
same,promoter activity interaction Z-score,[4]; [10],-0.0139 ± 0.3
same,promoter activity interaction Z-score,[4]; [11],1.13 ± 0.42
same,promoter activity interaction Z-score,[4]; [12],-0.0571 ± 0.62
same,promoter activity interaction Z-score,[4]; [13],0.458 ± 0.4
same,promoter activity interaction Z-score,[4]; [14],0.51 ± 0.84
same,promoter activity interaction Z-score,[4]; [15],-0.261 ± 0.053
same,promoter activity interaction Z-score,[4]; [16],-0.985 ± 0.35
same,promoter activity interaction Z-score,[4]; [17],0.638 ± 0.37
same,promoter activity interaction Z-score,[4]; [18],0.945 ± 1.1
same,promoter activity interaction Z-score,[4]; [19],-1.59 ± 0.88
same,promoter activity interaction Z-score,[4]; [20],-2.19 ± 0.95
same,promoter activity interaction Z-score,[4]; [22],-2.66 ± 0.43
same,promoter activity interaction Z-score,[5]; [7],0.151 ± 0.19
same,promoter activity interaction Z-score,[5]; [8],0.0648 ± 0.063
same,promoter activity interaction Z-score,[5]; [9],-0.00055 ± 0.21
same,promoter activity interaction Z-score,[5]; [10],-0.162 ± 0.37
same,promoter activity interaction Z-score,[5]; [11],0.728 ± 0.037
same,promoter activity interaction Z-score,[5]; [12],0.346 ± 0.055
same,promoter activity interaction Z-score,[5]; [13],0.252 ± 0.33
same,promoter activity interaction Z-score,[5]; [14],0.493 ± 0.026
same,promoter activity interaction Z-score,[5]; [15],1.18 ± 0.3
same,promoter activity interaction Z-score,[5]; [16],0.609 ± 0.14
same,promoter activity interaction Z-score,[5]; [17],0.598 ± 0.38
same,promoter activity interaction Z-score,[5]; [18],1.26 ± 0.17
same,promoter activity interaction Z-score,[5]; [19],1.56 ± 0.18
same,promoter activity interaction Z-score,[5]; [20],1.47 ± 0.25
same,promoter activity interaction Z-score,[5]; [21],1.46 ± 1
same,promoter activity interaction Z-score,[5]; [22],0.966 ± 0.8
same,promoter activity interaction Z-score,[6]; [7],0.446 ± 0.25
same,promoter activity interaction Z-score,[6]; [8],0.201 ± 0.44
same,promoter activity interaction Z-score,[6]; [9],0.673 ± 1.5
same,promoter activity interaction Z-score,[6]; [10],-0.654 ± 0.27
same,promoter activity interaction Z-score,[6]; [11],1.04 ± 0.64
same,promoter activity interaction Z-score,[6]; [12],0.0643 ± 0.81
same,promoter activity interaction Z-score,[6]; [13],0.925 ± 0.084
same,promoter activity interaction Z-score,[6]; [14],-0.579 ± 0.46
same,promoter activity interaction Z-score,[6]; [15],1.19 ± 1.5
same,promoter activity interaction Z-score,[6]; [16],1.09 ± 0.74
same,promoter activity interaction Z-score,[6]; [17],1.09 ± 0.63
same,promoter activity interaction Z-score,[6]; [18],0.351 ± 1.5
same,promoter activity interaction Z-score,[6]; [19],-0.0424 ± 0.045
same,promoter activity interaction Z-score,[6]; [20],1.29 ± 2
same,promoter activity interaction Z-score,[6]; [21],1.15 ± 0.23
same,promoter activity interaction Z-score,[6]; [22],0.632 ± 1.4
